# Key:
# [1] = target: T1, Ephrin type-A receptor 3 (Homo sapiens) (UniProt P29320); details: at 10 µM
# T1 sequence (whole entry): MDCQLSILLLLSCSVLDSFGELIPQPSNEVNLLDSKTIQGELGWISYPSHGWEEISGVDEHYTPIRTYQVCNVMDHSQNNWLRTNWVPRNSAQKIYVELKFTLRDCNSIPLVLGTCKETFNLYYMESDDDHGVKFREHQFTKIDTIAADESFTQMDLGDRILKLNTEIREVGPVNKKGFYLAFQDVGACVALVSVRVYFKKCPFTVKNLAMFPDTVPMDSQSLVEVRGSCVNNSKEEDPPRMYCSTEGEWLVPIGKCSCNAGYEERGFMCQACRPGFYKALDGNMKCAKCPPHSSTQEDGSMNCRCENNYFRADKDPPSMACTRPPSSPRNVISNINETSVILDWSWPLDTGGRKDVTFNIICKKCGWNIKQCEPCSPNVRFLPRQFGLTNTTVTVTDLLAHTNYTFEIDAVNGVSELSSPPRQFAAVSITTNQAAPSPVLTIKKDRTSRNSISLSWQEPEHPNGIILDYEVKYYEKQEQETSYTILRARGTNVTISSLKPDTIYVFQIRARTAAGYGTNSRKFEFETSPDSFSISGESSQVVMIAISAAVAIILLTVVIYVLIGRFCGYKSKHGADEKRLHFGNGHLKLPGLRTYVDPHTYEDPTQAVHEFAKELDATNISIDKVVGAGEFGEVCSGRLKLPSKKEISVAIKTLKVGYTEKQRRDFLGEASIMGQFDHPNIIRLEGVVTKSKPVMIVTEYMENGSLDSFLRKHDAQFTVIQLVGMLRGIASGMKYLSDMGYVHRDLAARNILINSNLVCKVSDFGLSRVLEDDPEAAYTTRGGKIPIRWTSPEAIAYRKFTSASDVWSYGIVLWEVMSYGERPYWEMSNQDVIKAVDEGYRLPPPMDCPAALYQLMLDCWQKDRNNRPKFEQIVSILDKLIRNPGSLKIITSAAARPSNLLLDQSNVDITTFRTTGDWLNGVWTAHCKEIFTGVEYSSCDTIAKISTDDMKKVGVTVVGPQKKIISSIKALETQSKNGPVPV
# [2] = target: Ephrin type-A receptor 4 (Homo sapiens) (UniProt P54764); details: at 1 µM
# [3] = target: Ephrin type-A receptor 4 (Homo sapiens) (UniProt P54764); details: at 10 µM
# [4] = target: Ephrin type-A receptor 5 (Homo sapiens) (UniProt P54756); details: at 1 µM
# [5] = target: Ephrin type-A receptor 5 (Homo sapiens) (UniProt P54756); details: at 10 µM
# [6] = target: Ephrin type-A receptor 7 (Homo sapiens) (UniProt Q15375); details: at 1 µM
# [7] = target: Ephrin type-A receptor 7 (Homo sapiens) (UniProt Q15375); details: at 10 µM
# [8] = target: T2, Ephrin type-A receptor 8 (Homo sapiens) (UniProt P29322); details: at 1 µM
# T2 sequence (whole entry): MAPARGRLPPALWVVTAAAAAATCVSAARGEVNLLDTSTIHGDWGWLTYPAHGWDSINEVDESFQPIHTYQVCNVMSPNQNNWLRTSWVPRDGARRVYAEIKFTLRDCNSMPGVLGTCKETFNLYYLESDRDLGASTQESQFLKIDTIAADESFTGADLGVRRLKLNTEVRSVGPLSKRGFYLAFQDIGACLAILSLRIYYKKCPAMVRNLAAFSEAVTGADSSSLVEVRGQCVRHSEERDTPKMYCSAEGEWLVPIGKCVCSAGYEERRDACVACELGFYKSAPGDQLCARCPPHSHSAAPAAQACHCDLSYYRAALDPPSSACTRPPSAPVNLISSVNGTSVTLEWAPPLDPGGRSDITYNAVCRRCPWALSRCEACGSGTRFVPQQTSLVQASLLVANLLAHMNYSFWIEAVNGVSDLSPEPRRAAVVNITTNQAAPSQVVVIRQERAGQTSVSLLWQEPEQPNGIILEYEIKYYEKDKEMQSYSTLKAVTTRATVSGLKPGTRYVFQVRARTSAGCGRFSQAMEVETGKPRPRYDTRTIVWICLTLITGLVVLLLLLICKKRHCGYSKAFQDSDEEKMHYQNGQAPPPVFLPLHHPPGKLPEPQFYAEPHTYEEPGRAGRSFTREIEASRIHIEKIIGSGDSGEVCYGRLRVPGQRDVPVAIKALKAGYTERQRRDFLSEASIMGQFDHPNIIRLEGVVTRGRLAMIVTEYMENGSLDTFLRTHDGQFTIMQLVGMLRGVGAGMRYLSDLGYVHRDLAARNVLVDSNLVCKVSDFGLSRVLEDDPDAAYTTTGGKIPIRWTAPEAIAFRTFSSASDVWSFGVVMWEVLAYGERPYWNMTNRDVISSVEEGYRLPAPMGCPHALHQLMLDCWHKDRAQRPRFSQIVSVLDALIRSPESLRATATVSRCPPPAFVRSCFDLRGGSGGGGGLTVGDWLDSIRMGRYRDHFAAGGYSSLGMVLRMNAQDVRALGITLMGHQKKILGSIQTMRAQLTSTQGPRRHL
# [9] = target: T2, Ephrin type-A receptor 8 (Homo sapiens); details: at 10 µM
# Chain of Ephrin type-A receptor 7 (Homo sapiens) (Q15375 28-998 limits assumed): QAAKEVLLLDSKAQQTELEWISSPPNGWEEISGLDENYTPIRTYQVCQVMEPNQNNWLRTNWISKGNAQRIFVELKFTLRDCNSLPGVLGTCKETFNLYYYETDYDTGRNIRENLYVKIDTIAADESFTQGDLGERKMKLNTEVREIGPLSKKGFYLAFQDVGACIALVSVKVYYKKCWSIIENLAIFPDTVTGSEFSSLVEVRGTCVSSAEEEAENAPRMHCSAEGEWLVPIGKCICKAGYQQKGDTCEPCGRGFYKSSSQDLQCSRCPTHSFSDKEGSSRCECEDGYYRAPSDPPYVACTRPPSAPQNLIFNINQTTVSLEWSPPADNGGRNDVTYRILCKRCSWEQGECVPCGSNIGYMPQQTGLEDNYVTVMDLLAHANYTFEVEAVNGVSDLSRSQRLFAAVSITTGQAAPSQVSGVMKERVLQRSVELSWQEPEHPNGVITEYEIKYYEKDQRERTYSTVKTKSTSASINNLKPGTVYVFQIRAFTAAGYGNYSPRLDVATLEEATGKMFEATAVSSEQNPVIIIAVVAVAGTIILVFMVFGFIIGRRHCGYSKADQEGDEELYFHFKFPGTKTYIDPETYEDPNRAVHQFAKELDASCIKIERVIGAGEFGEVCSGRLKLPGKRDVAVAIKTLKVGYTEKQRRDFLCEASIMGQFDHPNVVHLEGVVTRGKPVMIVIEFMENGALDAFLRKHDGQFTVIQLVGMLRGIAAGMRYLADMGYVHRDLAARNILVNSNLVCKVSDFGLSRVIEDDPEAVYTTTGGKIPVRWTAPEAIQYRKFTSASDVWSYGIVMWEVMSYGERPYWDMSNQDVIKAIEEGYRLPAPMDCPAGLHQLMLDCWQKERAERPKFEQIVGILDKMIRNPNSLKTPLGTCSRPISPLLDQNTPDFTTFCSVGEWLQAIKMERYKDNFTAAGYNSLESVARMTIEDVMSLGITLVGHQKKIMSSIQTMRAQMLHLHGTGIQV
# Chain of Ephrin type-A receptor 5 (Homo sapiens) (P54756 whole entry): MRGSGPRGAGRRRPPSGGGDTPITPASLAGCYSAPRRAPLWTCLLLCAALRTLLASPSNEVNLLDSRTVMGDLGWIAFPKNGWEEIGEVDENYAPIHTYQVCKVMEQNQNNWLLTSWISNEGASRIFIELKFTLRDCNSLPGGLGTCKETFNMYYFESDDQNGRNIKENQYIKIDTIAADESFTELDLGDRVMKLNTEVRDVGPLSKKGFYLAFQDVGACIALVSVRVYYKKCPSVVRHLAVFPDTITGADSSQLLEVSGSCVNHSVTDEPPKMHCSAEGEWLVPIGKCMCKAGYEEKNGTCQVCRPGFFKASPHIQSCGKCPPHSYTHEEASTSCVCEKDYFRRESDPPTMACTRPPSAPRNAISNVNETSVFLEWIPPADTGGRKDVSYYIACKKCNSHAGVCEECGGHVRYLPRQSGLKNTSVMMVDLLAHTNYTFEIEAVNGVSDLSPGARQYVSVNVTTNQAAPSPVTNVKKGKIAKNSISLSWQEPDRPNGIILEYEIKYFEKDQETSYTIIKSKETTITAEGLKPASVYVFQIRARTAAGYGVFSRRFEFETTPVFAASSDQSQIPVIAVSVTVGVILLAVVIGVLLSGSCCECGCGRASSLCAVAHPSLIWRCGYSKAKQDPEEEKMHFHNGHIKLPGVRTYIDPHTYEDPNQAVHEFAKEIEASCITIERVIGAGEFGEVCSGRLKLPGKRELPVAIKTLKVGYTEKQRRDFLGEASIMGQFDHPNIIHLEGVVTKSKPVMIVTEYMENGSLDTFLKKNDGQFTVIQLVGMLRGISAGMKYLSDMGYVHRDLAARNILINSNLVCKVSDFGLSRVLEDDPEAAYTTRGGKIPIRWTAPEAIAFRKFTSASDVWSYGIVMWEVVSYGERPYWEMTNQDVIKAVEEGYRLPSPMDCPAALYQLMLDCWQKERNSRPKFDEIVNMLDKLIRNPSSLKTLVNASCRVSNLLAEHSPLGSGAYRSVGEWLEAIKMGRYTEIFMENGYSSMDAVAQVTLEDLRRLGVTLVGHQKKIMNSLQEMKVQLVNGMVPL
# Chain of Ephrin type-A receptor 4 (Homo sapiens) (P54764 whole entry): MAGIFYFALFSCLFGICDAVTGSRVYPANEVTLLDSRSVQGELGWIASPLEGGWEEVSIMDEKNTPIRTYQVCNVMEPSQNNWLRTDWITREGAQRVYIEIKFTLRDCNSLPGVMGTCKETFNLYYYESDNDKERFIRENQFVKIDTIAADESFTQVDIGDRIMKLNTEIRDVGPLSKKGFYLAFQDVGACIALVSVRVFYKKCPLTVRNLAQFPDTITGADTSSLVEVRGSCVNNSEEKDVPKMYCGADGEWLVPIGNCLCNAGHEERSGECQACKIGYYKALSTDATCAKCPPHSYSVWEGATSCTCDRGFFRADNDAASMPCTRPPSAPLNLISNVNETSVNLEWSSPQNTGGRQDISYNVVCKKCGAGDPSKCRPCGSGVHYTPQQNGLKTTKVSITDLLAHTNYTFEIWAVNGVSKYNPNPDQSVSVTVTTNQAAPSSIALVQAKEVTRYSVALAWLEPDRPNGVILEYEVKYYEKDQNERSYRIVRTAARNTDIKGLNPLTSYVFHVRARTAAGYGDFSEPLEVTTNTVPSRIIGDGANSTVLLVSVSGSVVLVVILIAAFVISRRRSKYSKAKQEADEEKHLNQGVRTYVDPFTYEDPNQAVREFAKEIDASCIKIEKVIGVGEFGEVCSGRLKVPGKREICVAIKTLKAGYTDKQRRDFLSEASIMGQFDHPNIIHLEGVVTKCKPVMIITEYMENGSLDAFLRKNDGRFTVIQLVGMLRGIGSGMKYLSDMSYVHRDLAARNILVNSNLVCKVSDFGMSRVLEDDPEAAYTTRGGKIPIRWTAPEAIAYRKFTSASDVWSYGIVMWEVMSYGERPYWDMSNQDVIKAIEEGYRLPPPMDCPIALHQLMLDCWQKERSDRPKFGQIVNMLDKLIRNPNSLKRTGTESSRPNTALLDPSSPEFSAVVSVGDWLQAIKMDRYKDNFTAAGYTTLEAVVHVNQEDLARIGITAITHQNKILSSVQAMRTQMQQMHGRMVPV
smiles,measurement,setting,value
CC(C)n1cnc2/c(=N/c3cccc(Cl)c3)nc(NCCO)[nH]c21,residual activity,[1],54%
same,residual activity,[2],110%
same,residual activity,[3],75%
same,residual activity,[4],102%
same,residual activity,[5],43%
same,residual activity,[6],83%
same,residual activity,[7],43%
same,residual activity,[8],97%
same,residual activity,[9],77%

# Reference: ChEMBL document CHEMBL2218924, “A broad activity screen in support of a chemogenomic map for kinase signalling research and drug discovery” (Biochem J, 2013)
